# Measured values: PMC11062922 (Nature Chemical Biology, 2023)
# Read-outs that look alike come from different tables or passages of the source.
# Test system: PIK3CD
# Set-up: species or system human, MV4-11 + K-562 + COLO205 + SK-N-BE2 + OVCAR-8
# Details: read-out: apparent Kd, n = 1
# [1] = compound concentrations:100 nM and 1000 nM (sheet 'Samples')
# [2] = compound concentrations: 100 nM and 1000 nM (sheet 'Samples'), CATDS: 1
smiles,measurement,setting,value
Nc1ncc(-c2ccc3nccc(-c4ccncc4)c3c2)cc1S(=O)(=O)N1CCCCC1 [GSK1693850A],potency estimated from few doses,"compound concentrations: 100 nM and 1000 nM (sheet 'Samples'), CATDS: 0.491044301139066",4.69 nM
Cc1nn2c(=O)cc(N3CCOCC3)nc2n1Cc1cccc(Cl)c1Cl [GSK2342769A],potency estimated from few doses,[1],87.6 nM
CCn1c(-c2ccncc2)nc2cnccc21 [SB-735216],potency estimated from few doses,"compound concentrations: 100 nM and 1000 nM (sheet 'Samples'), CATDS: 0.88201100485399897",172 nM
CCCCCc1nc2c(N)ncnc2n1CCCCC [SKF-97255],potency estimated from few doses,[2],152 nM
C[C@H]1CC[C@@H](C(=O)Nc2ccccc2)CN1c1cc(-c2ccc3c(N)n[nH]c3c2)nc(N)n1 [GSK2283293_KCGS],potency estimated from few doses,[1],168 nM
O=c1cc(N2CCOCC2)nc2n(Cc3ccc(F)c(Cl)c3)ccn12 [GSK2297099A],potency estimated from few doses,[1],150 nM
O=C(NCCNc1ccnc(NCc2ccc(F)cc2)n1)c1cc2ccccc2s1 [GSK1379944A],potency estimated from few doses,[1],200 nM
O=C(O)C(F)(F)F.[2H]C([2H])(c1cccc(C(F)(F)F)c1C)n1c(SC)nn2c(=O)cc(N3CCOCC3)nc12 [GSK2363608B],potency estimated from few doses,[1],146 nM
COc1ncc(-c2cc(-c3ncc(CN4C[C@@H](C)O[C@@H](C)C4)o3)c3cn[nH]c3c2)cc1NS(C)(=O)=O [GSK2292767],potency estimated from few doses,"compound concentrations: 100 nM and 1000 nM (sheet 'Samples'), CATDS: 0.86289624081171401",0.614 nM
Cl.NC(=O)c1cccc(Nc2nccc(Nc3ccc(Oc4c(Cl)cccc4Cl)c(Cl)c3)n2)c1 [GW659009A],potency estimated from few doses,"compound concentrations: 100 nM and 1000 nM (sheet 'Samples'), CATDS: 0.90760673272471903",9.83 nM
CC(C)N1CCN(Cc2cnc(-c3cc(-c4cccc5[nH]ccc45)cc4[nH]ncc34)o2)CC1 [GSK2269557],potency estimated from few doses,[2],1.45 nM
